In PubChem BioAssay (EPA / NIEHS):
Values joined by “and” are separate entries in the source; they are usually repeats but may differ in a detail not shown here. Identical values can stand only once. More than one record can exist for a structure, and the calls need not agree. Active and inactive are the calls of the source. Rule for the calls: active = hit-call score of the fitted dose curve at least 0.9, where 1 is the maximum; inactive = score below 0.9.

What was measured:
[1] = BSK_hDFCGF_SRB: Viability Assessment in the BioMAP Diversity Plus: hDFCGF Assay (AID 2283061); conditions: primary human foreskin fibroblasts;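 note: cells exposed to compound for 24 h before the read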
Summary of the method: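 Human foreskin primary fibroblasts were treated with compound and assessed 24 h after dosing. Total protein was measured by sulforhodamine B staining (0.1% SRB after 10% TCA fixation, 560 nm read) as a cytotoxicity marker, with bidirectional fitting against DMSO baseline.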

[2] = read-out: TIMP metallopeptidase inhibitor 1 (TIMP1), TIMP1 (gene 7076); test: BSK_hDFCGF_TIMP1: BioMAP Diversity Plus: hDFCGF Assay for TIMP metallopeptidase inhibitor 1 (TIMP1) Biomarker Activity (AID 2283062); conditions: primary human foreskin fibroblasts; actives raise or lower the signal
Summary of the method: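 Primary human foreskin fibroblasts in the hDFCGF system were dosed with compound for 24 h, then TIMP-1 was measured by ELISA. Activity was fitted bidirectionally relative to DMSO control; parallel SRB staining assessed cytotoxicity.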

[3] = read-out: Monokine induced gamma interferon (MIG), CXCL9 (gene 4283); test: BSK_hDFCGF_MIG: BioMAP Diversity Plus: hDFCGF Assay for Monokine induced gamma interferon (MIG) Biomarker Activity (AID 2283063); conditions: primary human foreskin fibroblasts; actives raise or lower the signal
Summary of the method: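 ELISA read-out of MIG from primary human dermal fibroblasts 24 h post-dosing. Gain or loss of signal fitted bidirectionally, DMSO as baseline.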

[4] = read-out: Matrix Metallopeptidase 1 (MMP1), MMP1 (gene 4312); test: BSK_hDFCGF_MMP1: BioMAP Diversity Plus: hDFCGF Assay for Matrix Metallopeptidase 1 (MMP1) Biomarker Activity (AID 2283064); conditions: primary human foreskin fibroblasts; actives raise or lower the signal
Summary of the method: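 ELISA read-out of MMP1 from human foreskin fibroblasts (primary skin cells), 24 h post-dose. Gain or loss of signal was fitted bidirectionally versus DMSO negative control; cytotoxicity was checked by SRB in parallel cultures.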

[5] = read-out: Vascular cell adhesion molecule 1 (VCAM1), VCAM1 (gene 7412); test: BSK_hDFCGF_VCAM1: BioMAP Diversity Plus: hDFCGF Assay for Vascular cell adhesion molecule 1 (VCAM1) Biomarker Activity (AID 2283065); conditions: primary human foreskin fibroblasts; actives raise or lower the signal;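 for AC50: VCAM-1 protein level quantified by ELISA after 24 h chemical exposure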
Summary of the method: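 Primary human foreskin fibroblasts (hDFCGF system) were dosed with chemical and VCAM-1 was measured by ELISA 24 h later. Bidirectional curve fitting used DMSO as negative control and activity baseline.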

[6] = read-out: Plasminogen activator inhibitor-1 (PAI1), SERPINE1 (gene 5054); test: BSK_hDFCGF_PAI1: BioMAP Diversity Plus: hDFCGF Assay for Plasminogen activator inhibitor-1 (PAI1) Biomarker Activity (AID 2283066); conditions: primary human foreskin fibroblasts; actives raise or lower the signal
Summary of the method: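 PAI-1 levels in human dermal foreskin fibroblasts were quantified by ELISA 24 h after dosing, with gain or loss analysed against DMSO. Overt cytotoxicity was checked by sulforhodamine B total-protein staining in parallel cultures.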

[7] = read-out: Intercellular Adhesion Molecule 1 (ICAM1), ICAM1 (gene 3383); test: BSK_KF3CT_ICAM1: BioMAP Diversity Plus: KF3CT Assay for Intercellular Adhesion Molecule 1 (ICAM1) Biomarker Activity (AID 2283067); conditions: primary human keratinocytes with fibroblasts; actives raise or lower the signal
Summary of the method: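 Human keratinocyte plus foreskin fibroblast primary co-culture was exposed to chemical for 24 h. ICAM-1 was then quantified by ELISA, and the data were fit bidirectionally against DMSO as the negative control and baseline.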

[8] = read-out: Interferon-gamma inducible Protein 10 (IP10), CXCL10 (gene 3627); test: BSK_KF3CT_IP10: BioMAP Diversity Plus: KF3CT Assay for Interferon-gamma inducible Protein 10 (IP10) Biomarker Activity (AID 2283068); conditions: primary human keratinocytes with fibroblasts; actives raise or lower the signal
Summary of the method: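 Human keratinocyte plus foreskin fibroblast primary co-culture exposed to test chemical for 24 h; IP-10 measured by ELISA. Concentration-response fitted bidirectionally against DMSO control as baseline.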

[9] = BSK_KF3CT_SRB: Viability Assessment in the BioMAP Diversity Plus: KF3CT Assay (AID 2283069); conditions: primary human keratinocytes with fibroblasts;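 note: fitted for both signal gain and loss against DMSO baseline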
Summary of the method: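 SRB read-out at 560 nm (0.1% stain, TCA-fixed cells) gauges overt cytotoxicity in a human skin keratinocyte–fibroblast co-culture 24 h post-dosing. Signal change was fitted bidirectionally relative to DMSO control.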

[10] = read-out: Interleukin-1 alpha (IL1a), IL1A (gene 3552); test: BSK_KF3CT_IL1a: BioMAP Diversity Plus: KF3CT Assay for Interleukin-1 alpha (IL1a) Biomarker Activity (AID 2283070); conditions: primary human keratinocytes with fibroblasts; actives raise or lower the signal
Summary of the method: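 Primary skin co-culture (keratinocytes, foreskin fibroblasts), 24 h exposure; ELISA for IL-1a; bidirectional curve fit vs DMSO.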

**Q.** What does the source list for Oc1ccc(-c2ccccc2)cc1?
**A.** outcome [1]: inactive; outcome [2]: inactive; outcome [3]: inactive; outcome [4]: inactive; outcome [5]: inactive; outcome [6]: inactive; outcome [7]: inactive; outcome [8]: inactive; outcome [9]: inactive; AC50 [10]: 11.5 µM (active)

**Q.** For O=[N+]([O-])c1ccc2c3c(cccc13)CC2, which outcome [1] is on record?
**A.** inactive

**Q.** And the outcome [2]?
**A.** inactive

**Q.** What about the outcome [3] of the same molecule?
**A.** inactive

**Q.** And the outcome [4]?
**A.** inactive

**Q.** What about the outcome [5] of the same molecule?
**A.** inactive

**Q.** What about the outcome [6] of the same molecule?
**A.** inactive

**Q.** And the outcome [7]?
**A.** inactive

**Q.** What about the outcome [8] of the same molecule?
**A.** inactive

**Q.** And the outcome [10]?
**A.** inactive

**Q.** Which outcome [1] does the source give for O=C(O)CCC(F)(C(F)(F)F)C(F)(F)F here?
**A.** inactive

**Q.** What about the outcome [2] of the same molecule?
**A.** inactive

**Q.** And the outcome [3]?
**A.** inactive

**Q.** What about the outcome [4] of the same molecule?
**A.** inactive

**Q.** And the AC50 [5]?
**A.** 7.04 µM (active)

**Q.** What about the outcome [5] of the same molecule?
**A.** inactive

**Q.** And the outcome [6]?
**A.** inactive

**Q.** What about the outcome [7] of the same molecule?
**A.** inactive

**Q.** And the outcome [8]?
**A.** inactive

**Q.** What about the outcome [10] of the same molecule?
**A.** inactive

**Q.** What does the source list for COc1cc(-c2ccc(N)c(OC)c2)ccc1N?
**A.** outcome [1]: inactive; outcome [2]: inactive; outcome [3]: inactive; AC50 [4]: 20 µM (active); outcome [4]: inactive; outcome [6]: inactive; outcome [7]: inactive; outcome [8]: inactive; outcome [10]: inactive

**Q.** Which results are given for COC(=O)c1sccc1S(=O)(=O)NC(=O)Nc1nc(C)nc(OC)n1?
**A.** outcome [1]: inactive; outcome [2]: inactive; outcome [3]: inactive; outcome [4]: inactive; outcome [5]: inactive; outcome [6]: inactive; outcome [7]: inactive; outcome [8]: inactive; outcome [9]: inactive; outcome [10]: inactive

**Q.** With COP(=S)(OC)Oc1ccc(S(=O)(=O)N(C)C)cc1 as the molecule, how does the outcome [1] read?
**A.** inactive

**Q.** What about the outcome [2] of the same molecule?
**A.** inactive

**Q.** And the outcome [3]?
**A.** inactive

**Q.** What about the outcome [4] of the same molecule?
**A.** inactive

**Q.** What about the outcome [5] of the same molecule?
**A.** inactive

**Q.** What about the outcome [6] of the same molecule?
**A.** inactive

**Q.** What about the outcome [7] of the same molecule?
**A.** inactive

**Q.** And the outcome [8]?
**A.** inactive

**Q.** And the outcome [10]?
**A.** inactive

**Q.** Which results are given for O=C(OC1CCCCC1)c1ccccc1C(=O)OC1CCCCC1?
**A.** AC50 [1]: 9.82 µM (active); AC50 [2]: 14.3 µM (active); AC50 [3]: 16.4 µM (active); AC50 [4]: 20.9 µM (active); AC50 [5]: 6.34 µM (active); AC50 [6]: 12.3 µM (active); outcome [7]: inactive; outcome [8]: inactive; outcome [9]: inactive; AC50 [10]: 15.3 µM (active)

**Q.** What does the source list for O=C(O)C(Cl)(Cl)Cl?
**A.** outcome [1]: inactive; outcome [2]: inactive; outcome [3]: inactive; outcome [4]: inactive; outcome [5]: inactive; outcome [6]: inactive; outcome [7]: inactive; outcome [8]: inactive; outcome [10]: inactive

**Q.** For O=[N+]([O-])c1ccc(O)c([N+](=O)[O-])c1, which outcome [1] is on record?
**A.** inactive

**Q.** And the outcome [2]?
**A.** inactive

**Q.** What about the outcome [3] of the same molecule?
**A.** inactive

**Q.** What about the outcome [4] of the same molecule?
**A.** inactive

**Q.** What about the outcome [5] of the same molecule?
**A.** inactive

**Q.** And the outcome [6]?
**A.** inactive

**Q.** And the outcome [7]?
**A.** inactive

**Q.** And the outcome [8]?
**A.** inactive

**Q.** And the outcome [10]?
**A.** inactive

**Q.** Which results are given for O=c1[nH]c(=O)[nH]c(=O)[nH]1?
**A.** outcome [1]: inactive; outcome [2]: inactive; outcome [3]: inactive; outcome [4]: inactive; outcome [5]: inactive; outcome [6]: inactive; outcome [7]: inactive; outcome [8]: inactive; outcome [10]: inactive

**Q.** With ClCC(Cl)CCl as the molecule, how does the outcome [1] read?
**A.** inactive

**Q.** And the outcome [2]?
**A.** inactive

**Q.** And the outcome [3]?
**A.** inactive

**Q.** And the outcome [4]?
**A.** inactive

**Q.** And the outcome [5]?
**A.** inactive

**Q.** And the outcome [6]?
**A.** inactive

**Q.** And the outcome [7]?
**A.** inactive

**Q.** And the outcome [8]?
**A.** inactive

**Q.** What about the outcome [10] of the same molecule?
**A.** inactive

**Q.** What does the source list for NC(=O)O?
**A.** outcome [1]: inactive; outcome [2]: inactive; outcome [3]: inactive; outcome [4]: inactive; outcome [5]: inactive; outcome [6]: inactive; outcome [7]: inactive; outcome [8]: inactive; outcome [9]: inactive; outcome [10]: inactive

**Q.** Which outcome [1] does the source give for CC(=O)OC(c1ccccc1)C(Cl)(Cl)Cl (stereo not given) here?
**A.** inactive

**Q.** And the outcome [2]?
**A.** inactive

**Q.** And the AC50 [3]?
**A.** 36.7 µM (active)

**Q.** What about the outcome [3] of the same molecule?
**A.** inactive

**Q.** What about the outcome [4] of the same molecule?
**A.** inactive

**Q.** And the outcome [6]?
**A.** inactive

**Q.** And the outcome [7]?
**A.** inactive

**Q.** And the outcome [8]?
**A.** inactive

**Q.** And the outcome [10]?
**A.** inactive

**Q.** What does the source list for CC(C)(c1ccccc1)c1ccc(O)c(C(C)(C)c2ccccc2)c1?
**A.** AC50 [1]: 3.57 µM (active); AC50 [2]: 4.07 µM (active); AC50 [3]: 4.86 µM (active); AC50 [4]: 4.05 µM (active); AC50 [6]: 3.74 µM (active); AC50 [7]: 3.68 µM (active); AC50 [8]: 3.1 µM (active); AC50 [9]: 2.33 µM (active); AC50 [10]: 4.02 µM (active)

**Q.** For CC1(C)Cc2cccc(O)c2O1, which outcome [1] is on record?
**A.** inactive

**Q.** And the outcome [2]?
**A.** inactive

**Q.** What about the outcome [3] of the same molecule?
**A.** inactive

**Q.** And the outcome [4]?
**A.** inactive

**Q.** And the outcome [5]?
**A.** inactive

**Q.** What about the outcome [6] of the same molecule?
**A.** inactive

**Q.** And the outcome [7]?
**A.** inactive

**Q.** And the outcome [8]?
**A.** inactive

**Q.** And the outcome [10]?
**A.** inactive

**Q.** What does the source list for O=C(O)C(F)(F)C(F)(F)C(F)(F)C(F)(F)C(F)(F)C(F)(F)C(F)(F)C(F)(F)C(F)(F)C(F)(F)F?
**A.** AC50 [1]: 9.04 µM (active) and 5.23 µM (active) and 5.22 µM (active); AC50 [2]: 9.33 µM (active) and 5.14 µM (active) and 5.31 µM (active); AC50 [3]: 11.5 µM (active) and 4.94 µM (active) and 5.08 µM (active); AC50 [4]: 6.98 µM (active) and 5.59 µM (active) and 6.54 µM (active); AC50 [5]: 11.7 µM (active) and 3.07 µM (active) and 4.25 µM (active); AC50 [6]: 10.7 µM (active) and 5.61 µM (active) and 5.09 µM (active); AC50 [7]: 12.9 µM (active) and 5 µM (active) and 4.73 µM (active); AC50 [8]: 6.91 µM (active) and 5.45 µM (active) and 5.25 µM (active); AC50 [9]: 9.99 µM (active) and 5.01 µM (active) and 5.38 µM (active); AC50 [10]: 10.8 µM (active) and 3.41 µM (active) and 5.06 µM (active)
